Holding throughout (assay): qHTS profiling for inhibitors of Plasmodium falciparum proliferation (AID 504749); also: nearly all actives have a fitted effect of over 60% in size
What all share (details): P. falciparum in erythrocytes, SYBR Green DNA, 72 h; series mostly up to 12.8 µM
Background: qHTS replaces the single test concentration by a dilution series.

The subject of one assay is AA1029. The gist of the method:
(§1)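 Quantitative HTS: compounds pinned into medium, infected erythrocytes added (0.3% parasitemia, 2.5% hematocrit), 72 h culture at 37 C under 5% CO2. Saponin/Triton lysis with SYBR Green I, overnight RT, then fluorescence read.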

A further assay relates to AS120. The gist of the method:
as §1

For the next assay, the system named is CP185. The gist of the method: as §1
In another assay the test system is CP194. The gist of the method: as §1
In the next assay the test system is CP201. The gist of the method: as §1
The test system of the next assay is CP203. The gist of the method: as §1
Another assay has as its system CP211. The gist of the method: as §1
For the next assay, the system named is CP215. The gist of the method: as §1
A further assay relates to CP252. The gist of the method: as §1
A further assay has as its system CP266. The gist of the method:
as §1

For another assay, the system named is CP269. The gist of the method:
as §1

The next assay concerns CP286. The gist of the method:
as §1

The next assay relates to CP297. The gist of the method:
as §1

Another assay has as its system CP315. The gist of the method:
as §1

A further assay has as its system CP329. The gist of the method:
as §1

Another assay has as its system DIV17. The gist of the method:
as §1

The subject of a further assay is DIV30. The gist of the method: as §1
The next assay has as its system ECU. The gist of the method: as §1
For another assay, the system named is TAB113. The gist of the method:
as §1

The subject of a further assay is TAB165. The gist of the method: as §1

Records with an inconclusive call do not appear. The source made the active and inactive calls. Calls follow the shape of the dose curve; as a rule, active = well fitted inhibition curve with a large enough effect; inconclusive = small, poorly fitted or top-dose-only effect; inactive = flat fitted curve, though single readings scatter.
Potency is read from the fitted curve at half-maximal effect.

Take `NS(=O)(=O)c1cc2c(cc1Cl)N[C@@H](C(Cl)Cl)NS2(=O)=O`: the Potency result in the assay on AA1029, with AS120, with CP185, with CP194, with CP201 and with CP203 was “inactive” throughout. In addition, the Potency entry in the assay on CP211, in the assay with CP215, with CP252, in the assay on CP266, in the assay with CP269 and with CP286 was “inactive” throughout. Besides, the Potency entry with CP297, with CP315, in the assay on CP329, with DIV17, with DIV30 and in the assay on ECU was “inactive” throughout. In addition, the Potency entry with TAB113 and in the assay with TAB165 was “inactive” each time.

Turning to `COCC(=O)Nc1c(I)c(C(=O)NC[C@@H](O)CO)c(I)c(C(=O)N(C)C[C@@H](O)CO)c1I`, the Potency entry in the assay on AA1029, in the assay on AS120, in the assay on CP185, with CP194, in the assay with CP201 and in the assay on CP203 was “inactive” throughout. In addition, the Potency entry in the assay with CP211, in the assay with CP215, in the assay with CP252, in the assay with CP266, in the assay with CP269 and in the assay on CP286 was “inactive” throughout. In addition, the Potency entry with CP297, in the assay with CP315, in the assay with CP329, in the assay on DIV17, with DIV30 and in the assay with ECU was “inactive” in each case. Moreover, the Potency entry in the assay with TAB113 and in the assay with TAB165 was “inactive” each time.

For `CC(=O)[C@@H]1CC[C@@H]2[C@@H]3C[C@H](C)C4=CC(=O)CC[C@@]4(C)[C@H]3[C@H](O)C[C@]21C`, the Potency result with AA1029, in the assay on AS120, with CP185, in the assay on CP194, with CP201 and in the assay with CP203 was “inactive” throughout. Also, the Potency entry with CP211, with CP215, in the assay with CP252, in the assay with CP266, with CP269 and with CP286 was “inactive” each time. For the same compound, the Potency result in the assay with CP315, in the assay with CP329, with DIV17, in the assay with DIV30, in the assay on ECU and in the assay on TAB113 was “inactive” throughout. Further, the Potency result with TAB165 was “inactive”.

With `CC(=O)OCC(=O)[C@@]1(O)CC[C@@H]2[C@H]3CCC4=CC(=O)C=C[C@]4(C)[C@]3(F)[C@@H](O)C[C@@]21C`, the Potency result in the assay on AA1029, in the assay on AS120, in the assay with CP185, with CP194, with CP201 and in the assay with CP203 was “inactive” each time. The Potency result in the assay on CP211, in the assay with CP215, in the assay with CP252, in the assay on CP266, in the assay with CP269 and in the assay on CP286 was “inactive” each time. In addition, the Potency result in the assay with CP297, in the assay on CP315, in the assay with CP329, in the assay on DIV17, in the assay with DIV30 and with ECU was “inactive” each time. The Potency entry with TAB113 and in the assay on TAB165 was “inactive” in each case.

As for `C[C@H]1CC[C@]2(OC1)O[C@@H]1C[C@@H]3[C@@H]4CC[C@H]5C[C@@H](O)CC[C@]5(C)[C@@H]4CC(=O)[C@@]3(C)[C@H]1[C@@H]2C`, the Potency result in the assay with AA1029, in the assay on AS120, in the assay with CP185, with CP194, in the assay on CP201 and with CP203 was “inactive” in each case. Moreover, the Potency entry in the assay on CP211, in the assay on CP215, in the assay with CP252, in the assay with CP266, with CP269 and in the assay with CP286 was “inactive” in each case. In addition, the Potency entry in the assay with CP297, with CP315, in the assay with CP329, in the assay on DIV17, in the assay on DIV30 and in the assay on ECU was “inactive” in each case. The Potency result in the assay on TAB113 and with TAB165 was “inactive” throughout.

Take `C[C@@H](C(=O)O)c1ccc(C(=O)c2ccccc2)s1`: the Potency result with AA1029, with AS120, in the assay on CP185, with CP194, in the assay on CP201 and with CP203 was “inactive” throughout. The Potency entry in the assay with CP211, in the assay with CP215, in the assay on CP252, in the assay with CP269, in the assay with CP286 and with CP297 was “inactive” each time. The Potency result in the assay on CP315, in the assay with CP329, in the assay with DIV17, in the assay with DIV30, in the assay on ECU and in the assay with TAB113 was “inactive” in each case. Further, the Potency result with TAB165 is “inactive”.

In the case of `COC(=O)C1=C(C)NC(C)=C(C(=O)OC(C)C)[C@H]1c1cccc2nonc12`, the Potency result in the assay with CP185, in the assay with CP266 and in the assay on DIV30 was “inactive” throughout.

As for `CCC[C@@H]1O[C@@H]2C[C@@H]3[C@H]4CCC5=CC(=O)C=C[C@@]5(C)[C@H]4[C@H](O)C[C@@]3(C)[C@@]2(C(=O)CO)O1`, the Potency in the assay on AA1029 was 11.2 µM (active); in the assay with AS120, 11.2 µM (active); in the assay with CP215 it was 15.1 µM (active); in the assay with CP252 it was 11.2 µM (active); in the assay on CP297, 12 µM (active); in the assay with ECU, 7.08 µM (active). Besides, the Potency in the assay with TAB165 was 11.2 µM (active). The Potency result with CP329 was “inactive”.

As for `C[C@H](C(=O)O)c1cccc(Oc2ccccc2)c1`, the Potency entry in the assay on AA1029, in the assay on AS120, in the assay with CP185, with CP194, with CP201 and in the assay on CP203 was “inactive” in each case. Also, the Potency result in the assay with CP211, with CP215, in the assay on CP252, in the assay on CP266, in the assay with CP269 and with CP286 was “inactive” throughout. For the same compound, the Potency entry with CP297, in the assay with CP315, with CP329, with DIV17, in the assay on DIV30 and with ECU was “inactive” in each case. The Potency entry in the assay with TAB113 and in the assay with TAB165 was “inactive” throughout.

On to `CC[C@H](Cc1c(I)cc(I)c(N)c1I)C(=O)O`, for which the Potency result in the assay with AA1029, with AS120, in the assay with CP185, in the assay on CP194, in the assay with CP201 and in the assay on CP203 was “inactive” each time. The Potency result in the assay on CP211, in the assay with CP215, with CP252, in the assay on CP266, with CP269 and in the assay with CP286 was “inactive” in each case. Also, the Potency entry in the assay with CP297, in the assay with CP315, with CP329, in the assay with DIV17, in the assay with DIV30 and in the assay on ECU was “inactive” throughout. In addition, the Potency entry in the assay on TAB113 and in the assay with TAB165 was “inactive” in each case.

For `NS(=O)(=O)c1cc2c(cc1Cl)N[C@@H](CC1CCCC1)NS2(=O)=O`, the Potency entry in the assay with AA1029, in the assay with AS120, with CP185, with CP194, in the assay with CP201 and in the assay on CP203 was “inactive” in each case. Also, the Potency entry in the assay on CP211, in the assay on CP215, in the assay with CP252, with CP266, with CP269 and with CP286 was “inactive” each time. Further, the Potency result with CP297, in the assay with CP315, in the assay with CP329, with DIV17, in the assay with DIV30 and with ECU was “inactive” in each case. In addition, the Potency result in the assay with TAB113 and in the assay with TAB165 was “inactive” in each case.

In the case of `CC(=O)OCC(=O)[C@@]1(O)[C@H](C)C[C@@H]2[C@H]3CCC4=CC(=O)C=C[C@]4(C)[C@]3(F)[C@@H](O)C[C@@]21C`, the Potency entry with AA1029, in the assay on AS120, with CP185, in the assay with CP194, in the assay on CP201 and with CP203 was “inactive” throughout. The Potency result with CP211, in the assay with CP215, with CP252, in the assay on CP266, in the assay with CP269 and in the assay on CP286 was “inactive” each time. In addition, the Potency result with CP297, with CP315, in the assay with CP329, with DIV17, in the assay on DIV30 and with ECU was “inactive” in each case. The Potency result in the assay on TAB113 and in the assay on TAB165 was “inactive” in each case.

For the origin of these results see PubChem BioAssay (NCATS).
